From the supplement of paper PMC3724861
Shown is part of a subset that was picked to be rich in hits. The true hit rate is not given. Unmarked numbers belong to inactive results.

Each sequence was assayed on T1, Caupolican (Caup) homeodomain DNA-binding domain (assay: PBM E-score (8-mer, recovered from the published 9-mer minima) (E-score (dimensionless, -0.5 to 0.5)); Drosophila protein; higher = stronger relative binding preference, active = 0.31 or more).
T1 sequence: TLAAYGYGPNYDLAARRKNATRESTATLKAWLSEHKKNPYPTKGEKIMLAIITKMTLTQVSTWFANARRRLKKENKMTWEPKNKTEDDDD
Method in brief: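 An enrichment score, with higher meaning stronger, expresses relative binding preference for each short DNA word. The protein used was Caup's homeodomain DNA-binding domain (residues 214-303), produced by in vitro transcription and translation and tested at 100 nM on custom-designed protein binding microarrays. The 8-mer values were recovered from published 9-mer scores, each equal to the lower of its two constituent 8-mer scores.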

| Sequence | PBM E-score |
| --- | --- |
| ACACAGCT | 0.109 |
| GCATGCAA | 0.0861 |
| ACATAACA | 0.332 (active) |
| TAAGGGGA | -0.0541 |
| CCAACACA | 0.17 |
| CTCATAAA | 0.05 |
| AGTCGAAA | 0.0145 |
| CTTGTCTA | 0.281 |
| ATCTCTGG | -0.00282 |
| ATAAACAC | 0.251 |
| TAACACAA | 0.319 (active) |
| GTTCGCGA | 0.066 |
| ACCCCGAA | -0.106 |
| AACTTACA | ≥ 0.344 (active) |
| GTCGTACA | 0.352 (active) |
| TGCAAAAA | 0.0586 |
| GCTGTAAA | 0.128 |
| AGTGGACC | -0.151 |
| CATCTGAC | 0.0423 |
| TAGAAATA | 0.1 |
| AAGCATTG | 0.102 |
| AGAACGCC | -0.114 |
| AAACACTT | 0.153 |

| Sequence | PBM E-score |
| --- | --- |
| GCCGTCCC | -0.25 |
| ACACAATG | 0.273 |
| AGTTTCAG | -0.0628 |
| AATACAAG | 0.346 (active) |
| ATGAACAA | 0.286 |
| AGACATAT | 0.264 |
| AGTGGGTC | -0.178 |
| AGTATCTG | 0.00127 |
| AAACTACT | 0.236 |
| CACACGGG | -0.0095 |
| CACGTACA | 0.261 |
| GTGTTAAC | 0.259 |
| CGCTTGTC | 0.272 |
| GTGGCTTA | -0.0913 |
| GTATGTAA | 0.369 (active) |
| CCTCCACA | -0.164 |
| ATGTAATA | 0.383 (active) |
| GGCTTGTA | 0.312 (active) |
| ATTACAAA | 0.259 |
| GGCTAGGA | -0.114 |
| CACATCAA | 0.0655 |
| CGTAGGTC | -0.0431 |
| CAAATACA | 0.245 |

| Sequence | PBM E-score |
| --- | --- |
| AGAGTCGG | -0.0944 |
| GATCTAGA | -0.0194 |
| CGTGTCAC | 0.334 (active) |
| CCACAGGA | -0.0146 |
| ATATGATC | 0.134 |
| GCGTACAA | 0.256 |
| ACGTAAGG | -0.042 |
| GGTATGTA | 0.277 |
| ACATGTTG | 0.453 (active) |
| CATGTCCG | 0.303 |
| GTATTACA | 0.288 |
| ATGGTTGG | -0.0636 |
| CCGGCTCA | -0.123 |
| CTGTCCGC | -0.11 |
| ATCCATGA | 0.0343 |
| AATGTATA | 0.271 |
| CATGTTGG | 0.285 |
| AACGTGAG | -0.0335 |
| GACATGTC | 0.437 (active) |
| GGACAACC | 0.169 |
| ACCCAGGC | -0.17 |
| ACATGTGC | 0.351 (active) |
| CGTACACG | 0.341 (active) |

| Sequence | PBM E-score |
| --- | --- |
| ACGAACCT | -0.0743 |
| AAAGTGGT | 0.0391 |
| CCGCTACC | -0.0854 |
| ATGTATAA | 0.344 (active) |
| ACTCGCAC | -0.119 |
| AGGTTCAC | -0.0392 |
| CGCCCCCA | -0.285 |
| TATGAACA | 0.286 |
| GATAGATA | 0.08 |
| ATCATGAA | 0.0136 |
| GTGCTCCA | -0.0875 |
| CTACAACA | 0.332 (active) |
| AGGATGGA | -0.124 |
| AATCTAGT | 0.0691 |
| CAAACATG | 0.391 (active) |
| AACCGATG | 0.0188 |
| AGTGCTTG | 0.116 |
| GGTAACAA | 0.316 (active) |
| GACAAGGC | 0.205 |
| GTATGTTA | 0.321 (active) |
| AAAACATC | 0.305 |
| AGTGACGC | -0.155 |
| AGTATACT | 0.163 |

| Sequence | PBM E-score |
| --- | --- |
| ACGTGTAT | 0.353 (active) |
| GATCAGGC | -0.0491 |
| TACAAACA | ≥ 0.368 (active) |
| GGATGTAA | 0.299 |
| CATCACGA | 0.107 |
| CTAGTAAA | 0.211 |
| ACATGTTC | 0.455 (active) |
| CAGTAGTA | 0.175 |
| CACACGGA | 0.00106 |
| ACTGTAAG | 0.147 |
| GAAATAAA | 0.0685 |
| GCCATCGA | -0.0979 |
| CGATCAAA | -0.00998 |
| CCTTGTCC | 0.171 |
| ATACTACC | 0.0922 |
| TTGTCAAA | 0.316 (active) |
| GTTACATA | 0.365 (active) |
| GCACATAA | 0.0651 |
| CTCGCGTA | -0.0439 |
| CAAACATC | 0.23 |
| CGGAGTGC | -0.159 |
| CTCTTTTC | -0.1 |
